IMPase Li cell – qHTS Assay for Identifying the Cell-Membrane Permeable IMPase Inhibitors: Potentiation with Lithium. CHO-M1 cells, IP1 TR-FRET (IP-One), carbachol + lithium. Potency, µM (top dose mostly 59.4 µM), hits mostly inhibitors. actives 0.35% (n = 210,000). AID 1457, 2008;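 also: IP1 builds up when IMPase is blocked and the TR-FRET signal falls; nearly all actives have a fitted effect of over 50% in size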
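CHO cells stably expressing M1 receptor (2000/well, cultured 16–30 h) treated 30 min at 37C with compound plus low lithium. Cytosolic IP1 by TR-FRET (665/620 ratio and 620 channel) after 10 min lysis; AC50 by Hill fit.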
KinaseGlo FLuc – Counterscreen for Luciferase (Kinase-Glo TM) Inhibition | actives 0.28% (n = 200,000) | Potency, µM (doses to about 38.3 µM), most hits filed as inhibitors | Kinase-Glo luciferase, ATP luminescence, 8 min; also: nearly all actives have a fitted effect of over 60% in size
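Substrate mix (final 50 mM imidazole pH 7.2, 50 mM KCl, 7 mM MgCl2, 10 uM ATP, 0.01% Tween 20, 0.05% BSA) plus pin-tool compound, then Kinase-Glo detection mix; 8 min ambient, luminescence read.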
ERK EGF block – qHTS Assay for Inhibitors of the ERK Signaling Pathway using a Homogeneous Screening Assay; Stimulation with EGF; Potency, µM (titrated, usually from 11.5 µM), most hits filed as inhibitors; actives 0.41% (n = 130,000); HEK293-V1b, EGF-stimulated phospho-ERK AlphaScreen; also: nearly all actives have a fitted effect of over 55% in size
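Stably V1b-transfected HEK293 cells; 30 min compound, then EGF 25 nM final for 5 min at 37C; 10 min lysis; phospho-ERK by AlphaScreen after 5 hr beads at room temperature.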
NPSR antagonist – qHTS Assay for Antagonists of the Neuropeptide S Receptor: cAMP Signal Transduction | CHO-NPSR cells, cAMP TR-FRET, antagonist mode | actives 1% (n = 220,000) | Potency, µM (series often up to 38.3 µM), hits mostly inhibitors | Q6W5P4; also: nearly all actives have a fitted effect of over 50% in size
Target sequence (Q6W5P4 whole entry, looked up): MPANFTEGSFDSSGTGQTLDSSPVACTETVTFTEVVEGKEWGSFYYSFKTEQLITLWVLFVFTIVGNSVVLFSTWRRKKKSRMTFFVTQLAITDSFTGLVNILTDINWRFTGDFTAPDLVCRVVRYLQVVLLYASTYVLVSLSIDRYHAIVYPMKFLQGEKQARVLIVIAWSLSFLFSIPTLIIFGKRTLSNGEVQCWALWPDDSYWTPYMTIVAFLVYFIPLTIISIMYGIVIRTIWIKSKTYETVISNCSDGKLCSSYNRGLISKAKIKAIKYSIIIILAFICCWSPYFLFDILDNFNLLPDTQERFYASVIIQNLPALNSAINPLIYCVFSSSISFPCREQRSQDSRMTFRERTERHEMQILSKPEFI
Numbers stand for hits; 0 = inactive; ? = inconclusive; - = not tested or not shown; ! = not active in a repeat; [ ] = dose if it differs, or a comment. Sampled rows, rich in hits. Any-hit rate of the full collection: about 1.1%. Calls follow the shape of the dose curve; as a rule, active = well fitted curve in the direction sought with a large enough effect; inconclusive = small, poorly fitted or top-dose-only effect, or another doubt; inactive = no such curve, though single readings can be large; an effect the other way counts as inactive or inconclusive.

SMILES	IMPase Li cell	KinaseGlo FLuc	ERK EGF block	NPSR antagonist
O=C(O)c1cc2ccccc2c(Cc2cc3ccccc3c(C(=O)O)c2O)c1O (tested in a mixture with another compound)	0	0	0	-
COC(=O)c1c(NC(=O)/C=C/C(=O)O)sc(C)c1-c1ccc(C)cc1	0	0	0	0
COc1cc(-c2[o+]c3cc(O)cc(O)c3cc2O)cc(O)c1O	0	0[7.66 µM]	-	-
Nc1ccc(C#Cc2ccccc2)cc1	0	0	-	0
COC(=O)c1ccc2c(c1)C(C)(C)C(/C=C/c1ccccc1O)=[N+]2C	0	4.5µM	-	0
CC(=O)c1cccc(NC(=O)c2csc3c2CCCCC3)c1	0	0	0	0
Cc1ccc(C(=O)Nc2nccc(-c3cccs3)n2)cc1	0	0	-	0
COc1ccccc1CN1CCCC2(CCN(C(=O)c3ccco3)CC2)C1	0	0	0	-
C=CCOc1ccc(C2C(C(=O)c3ccco3)=C(O)C(=O)N2c2nnc(C)s2)cc1 (centres undefined)	11.2µM	0	0	0
Cc1c(/C(O)=C2/C(=O)C(=O)N(Cc3cccnc3)C2c2cccs2)cnn1-c1ccccc1 (centres undefined)	7.1µM	0	-	0
COc1ccc(-c2nc3cnc(OC)nc3n(C3CC3)c2=O)cc1	13µM	0	0	-
C/C=C\C(=O)N(CC)c1ccccc1C	0	0	0	-
Cc1cc(=O)[nH]c2cc3oc4ccccc4c3cc12	0	0[7.66 µM]	-	-
C[C@H]1[C@H](C)CC[C@]2(C(=O)O)CC[C@]3(C)C(=CC[C@H]4[C@]3(C)C[C@@H](O)C3[C@](C)(CO)[C@H](O)[C@@H](O)C[C@]34C)[C@H]12 (some centres undefined)	0	0[7.66 µM]	-	-
COc1ccc(C2C(C(=O)c3ccco3)=C(O)C(=O)N2CC2CCCO2)cc1 (centres undefined)	0	0	0	0
Cc1ccccc1C(=N)c1ccccc1Cc1cccc2ccccc12	0	0[7.66 µM]	-	-
CCOc1cc(/C=N/N=C(N)N)ccc1OCc1ccc(Cl)cc1	0	0	32µM	0
CC(=O)c1sc(N/N=C\c2ccccc2O)nc1C	0	0	0	1.6µM
C[C@@H]1CC2(OC3C[C@@]4(C)C5=CC[C@H]6C(C)(C)C(O[C@@H]7OC[C@@H](O)[C@H](O)[C@H]7O)CC[C@@]67C[C@@]57CC[C@]4(C)C31)OC(O)C1(C)OC21 (some centres undefined)	0	-	-	-
N#CCCn1c(=O)c(-c2ccccc2)nc2cnc(Oc3cccc(Cl)c3)nc21	?	0	0	-
COC(=O)CCCC1=CC2=C(c3ccccc3)C(=O)C(C)(OC(=O)C3CCCC3)C(=O)C2=CO1 (centres undefined)	0	0	0	-
Cc1nc2ncnn2c(N2CCC(C(=O)NC3CCCC3)CC2)c1Cc1ccccc1	0	0	-	0
CN1C2CC(OC(=O)C(CO)c3ccccc3)C[C@@H]1[C@H]1OC21 (some centres undefined)	-	0	0	-
O=C(NCCCN1CCOCC1)c1ccc(Cc2nc3ccccc3[nH]2)cc1	-	0	-	-
COc1ncc2nc(CCc3ccccc3)c(=O)n(C3CC3)c2n1	0	0	0	-
SMILES	IMPase Li cell	KinaseGlo FLuc	ERK EGF block	NPSR antagonist
COCCNC(=O)c1ccc(Cc2nc3ccccc3[nH]2)cc1	-	0	-	-
CCOC(=O)c1c(-c2ccc(C)cc2)csc1NC1=NS(=O)(=O)c2ccccc21	11µM	0	0	?
Nc1c(C(=O)N2CCOCC2)sc2nc3c(cc12)CCC3	0	11µM	0	0
O=C(c1csnn1)N1CCC2(CC1)CN(C(c1ccccc1)c1ccccc1)C2	0	0	0	-
Cc1ccc(NC(=O)c2cccc(Cl)c2)nc1	0	11µM	-	0[7.67 µM]
Cc1ccnc(NC(=O)c2cc3ccccc3oc2=O)c1	0	11µM	0	0
Cc1ccc(C(=O)C2=C(O)C(=O)N(c3ncccn3)C2c2ccc(Cl)cc2)o1 (centres undefined)	13µM	0	0	0
O=C(OCC(F)(F)F)[C@H](O)[C@@H](O)C(=O)OCC(F)(F)F	0	0	0	-
O=C(Nc1ccc(N2CCCCC2)cc1)c1ccccn1	0	7.9µM	0	0
O=C(c1cccs1)c1ccc(-c2cccs2)s1	0	7.9µM	-	0
COc1ccc(-c2nc3c(c4c2C[C@H](c2ccccc2)OC4)CN(S(=O)(=O)c2ccc(C)cc2)CC3)c(C)c1	0	0[7.66 µM]	-	-
Cc1cc(C)c2nc(-c3ccccn3)cc(C(=O)Nc3ccc(S(=O)(=O)Nc4cc(C)on4)cc3)c2c1	0	0	-	10µM
